This note sets out measurements from PubChem BioAssay (EPA / NIEHS).

Inconclusive results are not listed. Calls of active or inactive are those of the source. Rule for the calls: active = hit-call score of the fitted dose curve at least 0.9, where 1 is the maximum; inconclusive = response in the unintended direction; inactive = score below 0.9.

What is called AC50 is the midpoint of the concentration-response curve, whichever way the signal moves.

Chain of Cytochrome P450 3A4 (Homo sapiens) (P08684 whole entry, looked up): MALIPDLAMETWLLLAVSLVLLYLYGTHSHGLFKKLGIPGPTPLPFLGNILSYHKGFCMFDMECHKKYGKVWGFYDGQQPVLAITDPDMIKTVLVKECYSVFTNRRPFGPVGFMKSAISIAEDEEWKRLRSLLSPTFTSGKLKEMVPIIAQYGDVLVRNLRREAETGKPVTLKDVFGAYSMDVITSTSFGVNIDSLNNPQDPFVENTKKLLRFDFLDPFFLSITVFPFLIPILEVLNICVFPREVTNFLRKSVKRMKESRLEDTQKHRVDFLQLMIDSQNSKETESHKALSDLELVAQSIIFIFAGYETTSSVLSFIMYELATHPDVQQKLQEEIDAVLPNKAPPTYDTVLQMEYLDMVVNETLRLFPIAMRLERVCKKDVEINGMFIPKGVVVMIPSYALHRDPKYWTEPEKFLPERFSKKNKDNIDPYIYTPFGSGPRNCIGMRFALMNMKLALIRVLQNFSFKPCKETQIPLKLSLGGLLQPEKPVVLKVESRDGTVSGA

Read-out in this experiment: Cytochrome P450 3A4 (Homo sapiens) (UniProt P08684)
Put plainly: CLD_CYP3A4_24hr: CellzDirect (CLD) Gene Expression Assay for xenobiotic metabolism (CYP3A4) at 24 hours (AID 2283689). The method, then:
CLD_24hr is a cell-based, multiplexed-readout assay that uses hepatocyte, a human liver primary cell, with measurements taken at 24 hours after chemical dosing in a 96-well plate.CLD_CYP3A4_24hr is one of 16 assay component(s) measured or calculated from the CLD_24hr assay. It is designed to make measurements of mRNA induction, a form of inducible reporter, as detected with chemiluminescence signals by Quantitative Nuclease Protection Assay (qNPA) technology.Data from the assay component CLD_CYP3A4_24hr was analyzed at the endpoint, CLD_CYP3A4_24hr, in the positive analysis fitting direction relative to DMSO as the negative control and baseline of activity. Using a type of inducible reporter, gain-of-signal activity can be used to understand changes in the reporter gene as they relate to the gene CYP3A4. Furthermore, this assay endpoint can be referred to as a primary readout. To generalize the intended target to other relatable targets, this assay endpoint is annotated to the cyp intended target family, where subfamily is xenobiotic metabolism.
Human hepatocyte cultures were treated daily for two consecutive days with fresh dosing solutions containing appropriate concentrations of the 320 ToxCast chemicals (chemical identities were blinded to CellzDirect and other ToxCast collaborators), vehicle control (0.2% DMSO), and positive control inducers as summarized in Table 1. Due to the large number of treatment groups and chemicals examined, the ToxCast chemicals were divided into two groups (spanning two independent cultures of hepatocytes from separate donor preparations (Hu778: ToxCast plates 1 and 2; Hu776: ToxCast plates 3 and 4). Each preparation of human hepatocyte cultures was treated with respective vehicle control, medium only control, set of six positive controls/reference chemicals for the five hepatic receptor pathways, and a subset of eight of the ToxCast chemicals (indoxacarb, pyrithiobac-sodium, norflurazon, cyhalofop-butyl, methomyl, thiram, acetochlor, and propiconazole). These replicate data, coupled with internal replicates designed within the blinded ToxCast chemical library, provided additional data to evaluate interindividual differences between hepatocyte preparations and their potential impact on chemical profiles.Cell morphology and integrity were evaluated using phase-contrast microscopy as an indicator of hepatocyte cell health (Tyson & Green, 1987). Cultures for each treatment group (i.e., media, vehicle [0.2% DMSO], positive control inducers [multiple concentrations], and the ToxCast chemicals [multiple concentrations]) were observed and cell morphology was assessed relative to vehicle control cultures at each harvest time point (0, 6, 24, or 48 h). […] Images were evaluated at the conclusion of the study to assess changes in cell integrity and account for the effects of chemical exposure on uncharacteristic changes in concentration-dependent gene expression profiles. The results from these determinations of apparent cytotoxicity were annotated (yes/no) alongside the corresponding qNPA data for reference.At the conclusion of each treatment period, hepatocyte cultures (96-well) were washed with 1 volume of HBSS, lysed by addition of 25 ul ArrayPlate lysis buffer (HTG, Tucson, AZ), and 70 ul/well of Denaturation Oil, denatured by incubation at 95C for 10 min, and frozen at approximately -70C until analysis by nuclease protection assay (qNPA) (Roberts et al., 2007). For qNPA analysis, cell lysates were thawed at 50C for approximately 30 min, qNPA probes were added, and samples were incubated at 95C for 10 min to begin the detection process by denaturing the target RNA, dissociating the duplexes and secondary structure hybridization. At the conclusion of the hybridization period, S1 nuclease reagent was added to each sample to digest all nonprotected nucleotides at 50C for 60-90 min. […]
Regarding `CCC(=O)Nc1ccc(Cl)c(Cl)c1`, the result was inactive.
In the case of `CCOC(=O)CC(SP(=O)(OC)OC)C(=O)OCC` (stereo not given), the AC50 is 20 µM (active).
Regarding `CNc1cnn(-c2cccc(C(F)(F)F)c2)c(=O)c1Cl`, the AC50 was 5.8 µM (active).
In the case of `CC1(C(=O)Nc2ccc(O)c(Cl)c2Cl)CCCCC1`, the compound was classed as inactive.
With `CCOP(=S)(OCC)SCCSCC`, the AC50 is 20 µM (active).
Turning to `CCC(=NOC/C=C/Cl)C1=C(O)CC(C2CCOCC2)CC1=O` (stereo not given), the compound was classed as inactive.
The same measure, in the same setting: next, `CC(C)[C@H](C(=O)O[C@H](C#N)c1cccc(Oc2ccccc2)c1)c1ccc(Cl)cc1`: “inactive”.
For the compound `COc1ccc(C(=CC(=O)N2CCOCC2)c2ccc(Cl)cc2)cc1OC`, the AC50 is 2.09 µM (active).
As for `COP(=O)(OC)SCn1c(=O)oc2cc(Cl)cnc21`, the result was inactive.
As for `C#CC(C)(C)NC(=O)c1cc(Cl)cc(Cl)c1`, the call was inactive.
As for `Cc1nn(-c2cc(NS(C)(=O)=O)c(Cl)cc2Cl)c(=O)n1C(F)F`, the AC50 is 0.376 µM (active).
Turning to `FC(F)C(F)(F)OCC(Cn1cncn1)c1ccc(Cl)cc1Cl` (stereo not given), the AC50 is 0.949 µM (active).
Take `CSC1=N[C@@](C)(c2ccccc2)C(=O)N1Nc1ccccc1`: the compound was classed as inactive.
As to `Nc1c(Cl)cc([N+](=O)[O-])cc1Cl`, the call was inactive.
Consider `CSc1nnc(C(C)(C)C)c(=O)n1N`, for which the AC50 was 4.88 µM (active).
For `CCOP(=O)(OCC)Oc1cc(C)nc(C(C)C)n1`, the outcome was inactive.
Consider `CCCOCC(=Nc1ccc(Cl)cc1C(F)(F)F)n1ccnc1`, for which the AC50 was 1.9 µM (active).
Take `CNC(=O)Oc1cccc2c1OC(C)(C)O2`: the AC50 is 20 µM (active).
For `COc1cccc(C(=O)NN(C(=O)c2cc(C)cc(C)c2)C(C)(C)C)c1C`, the AC50 is 3.74 µM (active).
Regarding `O=C(O)c1cc(Oc2ccc(C(F)(F)F)cc2Cl)ccc1[N+](=O)[O-]`, the outcome was inactive.
Regarding `N#CSCSC#N`, the result was inactive.
On to `COP(=O)(NC(C)=O)SC` (stereo not given), for which the compound was classed as inactive.
With `C[Si](Cn1cncn1)(c1ccc(F)cc1)c1ccc(F)cc1`, the AC50 is 1.89 µM (active).
As for `CN(C)NC(=O)CCC(=O)O`, the call was inactive.
On to `CCNc1nc(Cl)nc(NC(C)(C)C#N)n1`, for which the AC50 was 4.74 µM (active).
Take `CCc1cccc(CC)c1N(COC)C(=O)CCl`: the AC50 was 15.7 µM (active).
For the compound `COc1cc(OC)nc(Sc2cccc(Cl)c2C(=O)O)n1`, the AC50 was 20 µM (active).
On the same count and under the same terms, next, `CCCSP(=O)(OCC)Oc1ccc(Br)cc1Cl` (stereo not given): 20 µM (active).
For `CC(COc1ccc(Oc2ccccc2)cc1)Oc1ccccn1` (stereo not given), the AC50 is 4.68 µM (active).
Turning to `CC(C1CC1)C(O)(Cn1cncn1)c1ccc(Cl)cc1` (stereo not given), the AC50 is 3.78 µM (active).
With `CN(C)C(=O)Nc1cccc(C(F)(F)F)c1`, the AC50 was 20 µM (active).
With `CC[C@H](C)[C@H]1O[C@]2(C=C[C@@H]1C)C[C@@H]1C[C@@H](C/C=C(\C)[C@@H](O[C@H]3C[C@H](OC)[C@@H](O[C@H]4C[C@H](OC)[C@@H](NC)[C@H](C)O4)[C@H](C)O3)[C@@H](C)/C=C/C=C3\CO[C@@H]4[C@H](O)C(C)=C[C@@H](C(=O)O1)[C@]34O)O2`, the compound was classed as inactive.
In the case of `O=[N+]([O-])c1cc(C(F)(F)F)c(Cl)c([N+](=O)[O-])c1Nc1ncc(C(F)(F)F)cc1Cl`, the call was inactive.
In the case of `CC(C)N(C(=O)SCC(Cl)=C(Cl)Cl)C(C)C`, the AC50 was 20 µM (active).
For `CCOP(=S)(OCC)Oc1ccc([N+](=O)[O-])cc1`, the AC50 was 5.25 µM (active).
For the compound `Cc1ccn2nc(S(=O)(=O)Nc3c(F)cccc3F)nc2n1`, the result was inactive.
On to `CCCCN(CC)c1c([N+](=O)[O-])cc(C(F)(F)F)cc1[N+](=O)[O-]`, for which the AC50 was 6.35 µM (active).
`CN(C)[C@@H]1C(=O)C(C(N)=O)=C(O)[C@@]2(O)C(=O)C3=C(O)c4c(O)cccc4[C@@](C)(O)[C@H]3[C@H](O)[C@@H]12`: the outcome was inactive.
Take `CC(C)=CC1C(C(=O)OCN2C(=O)C3=C(CCCC3)C2=O)C1(C)C` (stereo not given): the AC50 is 4.28 µM (active).
Take `CSc1nc(NC(C)C)nc(NC(C)C)n1`: the AC50 is 3.97 µM (active).
